Experimental data from the supplement of paper PMC6992640.

What follows are compounds tested on WHIM30 (cells of a triple-negative basal-like breast cancer xenograft) (assay: cell viability of combination (% of vehicle); higher = less cytotoxic). Settings: 1 µM; 72 h; partner dose: 10 nM.
Procedure: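 PDX cells were treated for 72 h with each drug at 1 µM plus carfilzomib (10 nM; 100 nM for WHIM2). Luciferase viability is expressed as percent of vehicle.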

Compound | cell viability of combination
Cc1cc(C(C#N)c2ccc(Cl)cc2)c(Cl)cc1NC(=O)c1cc(I)cc(I)c1O (stereo not given) [Closantel] + CC(C)C[C@H](NC(=O)[C@H](CCc1ccccc1)NC(=O)CN1CCOCC1)C(=O)N[C@@H](Cc1ccccc1)C(=O)N[C@@H](CC(C)C)C(=O)[C@@]1(C)CO1 [Carfilzomib] | 16.8
CCCCCCCCCCCCCCCC[N+](C)(C)C.[Br-] [Cetrimonium Bromide (CTAB)] + CC(C)C[C@H](NC(=O)[C@H](CCc1ccccc1)NC(=O)CN1CCOCC1)C(=O)N[C@@H](Cc1ccccc1)C(=O)N[C@@H](CC(C)C)C(=O)[C@@]1(C)CO1 [Carfilzomib] | 12
CCCCCCCCCCCC[N+](C)(C)CCOc1ccccc1.[Br-] [Domiphen Bromide] + CC(C)C[C@H](NC(=O)[C@H](CCc1ccccc1)NC(=O)CN1CCOCC1)C(=O)N[C@@H](Cc1ccccc1)C(=O)N[C@@H](CC(C)C)C(=O)[C@@]1(C)CO1 [Carfilzomib] | 9.06
CCCCCCCCCCCCCCCC[n+]1ccccc1.[Cl-] [Cetylpyridinium Chloride] + CC(C)C[C@H](NC(=O)[C@H](CCc1ccccc1)NC(=O)CN1CCOCC1)C(=O)N[C@@H](Cc1ccccc1)C(=O)N[C@@H](CC(C)C)C(=O)[C@@]1(C)CO1 [Carfilzomib] | 11.9
Cc1cc(C(C#N)c2ccc(Cl)cc2)c(Cl)cc1NC(=O)c1cc(I)cc(I)c1[O-].[Na+] (stereo not given) [Closantel Sodium] + CC(C)C[C@H](NC(=O)[C@H](CCc1ccccc1)NC(=O)CN1CCOCC1)C(=O)N[C@@H](Cc1ccccc1)C(=O)N[C@@H](CC(C)C)C(=O)[C@@]1(C)CO1 [Carfilzomib] | 17.8
